From PubChem BioAssay
DT40 TDP1 no CPT: qHTS for Inhibitors of human tyrosyl-DNA phosphodiesterase 1 (TDP1): qHTS in cells in absence of CPT; hit rate 15% among 420,000; DT40 Tdp1-/- hTDP1 cells, no CPT, ATP luminescence, 48 h; Potency, µM (series often up to 46.2 µM), inactives show at the top dose activity change, negative = growth inhibition, most hits filed as inhibitors; AID 686978, 2013; also: potency is read from the fitted curve at half-maximal effect; nearly all actives have a fitted effect of over 55% in size
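Readout: luminescence from CellTiter-Glo after 30 min in the dark at RT. Cells: DT40 Tdp1-/- with stable hTDP1, 400/well. Exposure: compounds alone, ≥48 hr, 37 °C.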
IL1B secr inh: qHTS for Inhibitors of Inflammasome Signaling: IL-1-beta AlphaLISA Primary Screen. THP-1 LPS/ATP IL-1B secretion, AlphaLISA, 16 h; stronger effect = lower value. activity change, % at 57.5 µM. hit rate 4.7% among 360,000; in the data active = activity change below about -50%; inconclusive = mostly about -30% to -49%
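THP-1 cells pretreated 1 hr with compounds (up to 57.5 uM final), then stimulated with LPS (250 ng/mL final) plus ATP (1.25 mM final); secreted IL-1B measured by AlphaLISA after 16 hr, decreased signal indicating inhibition.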
TDP1 block: qHTS Assay for Inhibitors of Tyrosyl-DNA Phosphodiesterase (TDP1). hit rate 0.28% among 350,000. Potency, µM (titrated, usually from 130 µM), without a hit: at the top dose activity change, negative = inhibition, most hits filed as inhibitors. recombinant TDP1, AlphaScreen DNA substrate cleavage. AID 485290, 2010; also: potency is read from the fitted curve at half-maximal effect; nearly all actives have a fitted effect of over 40% in size
Target sequence (Q9NUW8 whole entry, looked up): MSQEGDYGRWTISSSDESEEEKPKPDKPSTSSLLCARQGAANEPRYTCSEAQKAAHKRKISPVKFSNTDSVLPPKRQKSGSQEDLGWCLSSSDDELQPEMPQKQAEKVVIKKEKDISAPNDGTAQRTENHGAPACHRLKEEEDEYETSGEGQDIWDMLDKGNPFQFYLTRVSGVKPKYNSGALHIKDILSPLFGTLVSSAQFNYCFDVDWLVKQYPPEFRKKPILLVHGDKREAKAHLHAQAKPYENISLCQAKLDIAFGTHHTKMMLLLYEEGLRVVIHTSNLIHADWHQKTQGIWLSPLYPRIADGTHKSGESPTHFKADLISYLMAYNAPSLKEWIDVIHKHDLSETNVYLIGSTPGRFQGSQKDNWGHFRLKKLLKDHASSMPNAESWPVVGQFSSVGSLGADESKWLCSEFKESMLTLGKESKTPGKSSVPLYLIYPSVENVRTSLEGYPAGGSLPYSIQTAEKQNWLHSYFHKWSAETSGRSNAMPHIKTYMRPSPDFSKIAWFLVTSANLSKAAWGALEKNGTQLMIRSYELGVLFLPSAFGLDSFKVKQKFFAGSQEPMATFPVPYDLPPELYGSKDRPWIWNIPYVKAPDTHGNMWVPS
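AlphaScreen read-out: signal falls as enzyme removes the 3' tyrosine-FITC from a 5'-biotinylated DNA oligo (15 nM, 5 min, RT). Enzyme was E. coli-made recombinant Tdp1 at 1 nM, exposed to compound for 15 min beforehand; beads 10 ug/ml, 10 min.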
TDP1 cell CPT: qHTS for Inhibitors of human tyrosyl-DNA phosphodiesterase 1 (TDP1): qHTS in cells in presence of CPT. chicken DT40 Tdp1-/-;hTDP1 cells + 20 nM CPT, ATP luminescence, 48 h. Potency, µM (highest dose often 46.2 µM), without a hit: top-dose activity change, negative = growth inhibition, hits mostly inhibitors. hit rate 12% among 420,000; also: potency is read from the fitted curve at half-maximal effect; nearly all actives have a fitted effect of over 55% in size
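Chicken DT40 Tdp1-/- cells stably complemented with human TDP1 were seeded at 400 cells/well in medium containing 20 nM camptothecin, exposed to pin-transferred compounds, and grown at 37 °C for at least 48 hr. Viability was read as ATP luminescence.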
Giardia kill: Small Molecules that selectively kill Giardia lamblia: qHTS. Giardia lamblia trophozoite viability. activity change, % at 7.66 µM, hits read low. hit rate 0.15% among 340,000; in the data active = activity change below about -80%; inconclusive = between about -30% and that limit;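 also: parasites exposed to compound for two days anaerobically before the ATP read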
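Killing of trophozoites was scored by loss of ATP luminescence after a 48 hrs anaerobic exposure to compounds at 37 deg C, using 100 cells per well.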
ELG1 repair inh: qHTS screen for small molecules that inhibit ELG1-dependent DNA repair in human embryonic kidney (HEK293T) cells expressing luciferase-tagged ELG1; HEK293T ELG1-luciferase reporter, luminescence, 16 h; DNA damage induced by 5-fluorouridine; hit rate 2.3% among 330,000; AID 504467, 2011; Potency, µM (series often up to 46.1 µM), inactives show at the highest dose activity change, negative = inhibition, hits mostly inhibitors; also: potency is read from the fitted curve at half-maximal effect; nearly all actives have a fitted effect of over 55% in size
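Overnight (16 hr) co-exposure of 2,000 cells/well to 5-fluorouridine and compound at 37 °C preceded detection. Luciferase was quantified via ONE-Glo luminescence; loss of signal denotes inhibition.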
An asterisk follows results filed as active; i = inactive; u = inconclusive; x = not tested or not shown; [ ] = remark or other dose. This is a sample that favours compounds with a hit; in the whole collection about 19% have one here. Unless noted, calls follow the shape of the dose curve; as a rule, active = well fitted curve in the direction sought with a large enough effect; inconclusive = small, poorly fitted or top-dose-only effect, or another doubt; inactive = no such curve, though single readings can be large; an effect the other way counts as inactive or inconclusive. % is scaled to controls: 0 for no effect and ±100 for the full control effect.

SMILES | DT40 TDP1 no CPT | IL1B secr inh | TDP1 block | TDP1 cell CPT | Giardia kill | ELG1 repair inh
COC(=O)c1ccc(NC(=O)c2ccc(CN3CCOCC3)cc2)cc1 | -21% | -8 | -1% | u | 6 | 8.2µM*
O=C(CCn1c(=O)c2cccn2c2cccnc21)N1CCN(c2ccc(F)cc2)CC1 | 16µM* | x | 3% | 15µM* | x | x
CCc1cccc(C)c1Nc1c(-c2cccs2)nc2ncccn12 | 16µM* | x | 5% | u | x | x
CS(=O)(=O)c1ccc(C(=O)OCC(=O)Nc2cc(C(F)(F)F)ccc2Cl)cc1[N+](=O)[O-] | u | x | 1% | 11µM* | 1 | x
CC(C)(C)NS(=O)(=O)c1ccc(NC(=S)NC(=O)C2CCC2)cc1 | u | 3 | 1% | u | 27 | u
COc1cccc(-c2ccc(NC(=O)C3CCCN(CCCn4nc(C)cc4C)C3)cc2)c1 (stereo not given) | u | -4 | 4% | 18µM* | 11 | u
Cc1cccn2c(=O)c(C=NCCO)c(NCc3ccco3)nc12 | -15% | 54 | 0% | -17% | -7 | -6%
O=C(CCCCn1c(=O)c2ccccc2n(Cc2cccc(Cl)c2)c1=O)NCc1ccc2c(c1)OCO2 | 12µM* | x | 6% | u | x | x
CCOC(=O)C1CCCN(c2nc3ccccc3nc2NS(=O)(=O)c2ccc(C)cc2)C1 (stereo not given) | 9% | 15 | -5% | 6% | -9 | 3%
COc1ccc(N2CCN(S(=O)(=O)c3ccc4c(c3)CC(C)N4C(C)=O)CC2)cc1 (stereo not given) | u | x | 2% | 6.5µM* | x | x
COc1ccc(S(=O)(=O)c2c(Nc3ccc(C)cc3C)sc(C(=O)c3ccc(F)cc3)c2N)cc1 | u | x | 8% | u | x | x
COc1cccc(C2C(C(=O)Nc3ccc(Cl)cc3)=C(C)Nc3c(C(=O)Nc4ccccc4)cnn32)c1OC (stereo not given) | u | x | 3% | 23µM* | x | x
CCC(=O)N1CCc2cc(S(=O)(=O)CCC(=O)N(C)c3ccc(OC)cc3)ccc21 | 3% | -21 | 4% | -5% | -6 | 17%
CCOc1ccc(-c2ccc(SCc3ccccn3)nn2)cc1 | 23µM* | -12 | 6% | u | -3 | 5%
CC(C)N(C(=O)Cn1cc(S(=O)(=O)Cc2ccc(Br)cc2)c2ccccc21)C(C)C | 16µM* | x | -3% | 23µM* | x | x
COCCn1c(SCC(=O)N2CCC(C)CC2)nc2c([nH]c3ccccc32)c1=O | u | 11 | -2% | u | -1 | -6%
COc1ccc(-c2nc3cnc(N(C)C)nc3n(CCc3ccccc3)c2=O)cc1 | 6% | x | x | 24% | x | x
Cc1ccc(-c2c3c(=O)n(C)c(=O)n(C)c3c3c(C(F)(F)F)nc4ccccc4n23)cc1 | u | x | -3% | u | x | x
Cc1ccc(CN2CC(=O)N3[C@H]4c5cc(C)ccc5OC[C@@H]4[C@H](c4ccccc4)[C@]3(C)C2=O)cc1 | u | -26 | 3% | u | -17 | -25%
COc1ccc(NC(=O)Nc2cccc(F)c2)c(OC)c1 | -11% | u | 5% | -5% | -3 | u
Nc1nc2ccccc2cc1C(=O)NCCCCc1ccccc1 | 1.6µM* | 52 | x | 2.1µM* | x | x
CCOC(=O)c1cc(-c2ccc(F)cc2)n(CC(=O)NC2CCCCC2)c1C | u | x | 2% | -26% | x | x
O=C(NC1CCC(O)CC1)c1cccc2cccnc12 (stereo not given) | -4% | -3 | x | 37% | 37 | u
Cc1ccccc1NC(=O)Cc1nc(COC(=O)c2ccc(S(C)(=O)=O)c([N+](=O)[O-])c2)cs1 | 3.7µM* | -102* | 0%[56.1 µM] | 2.9µM* | 8 | u
CCc1ccc(N2C(=O)CC(N(CC3CCCO3)C(=O)/C=C/C(=O)O)C2=O)cc1 (stereo not given) | 19% | 18 | -1% | -8% | 4 | -6%
SMILES | DT40 TDP1 no CPT | IL1B secr inh | TDP1 block | TDP1 cell CPT | Giardia kill | ELG1 repair inh
CCOP(=O)(OCC)C(NC(=O)/C=C/c1ccc(OC)cc1)c1ccccc1 (stereo not given) | 7% | 5 | -5% | -13% | -2 | -6%
COc1ccc(C2NC(=O)N(C)C3=C2C(=O)N(c2cccc(Cl)c2)C3)cc1 (stereo not given) | -1% | x | 7% | -2% | x | x
CCOC(=O)C1(Cc2ccccc2C)CCCN(S(=O)(=O)CC)C1 (stereo not given) | 23µM* | 4 | x | u | -7 | -15%
Cc1ccc(S(=O)(=O)Nc2cc3c(cc2C#N)OCO3)cc1C(N)=O | -10% | 1 | 0%[0.0935 µM] | -17% | 2 | 15%
CCOc1ccc(-n2c(SCC(=O)Nc3ccc(CC)cc3)nc3c(oc4ccccc43)c2=O)cc1 | u | x | 0% | 1% | x | x
O=C(c1cc(Br)c(Br)s1)N1CCN(c2ccccn2)CC1 | u | 0 | 7% | u | 7 | 7%
CCn1ncc(C2=NOC(C(=O)Nc3cccc(C(C)=O)c3)C2)c1C (stereo not given) | 21µM* | -14 | 1% | u | -10 | -21%
COc1cc2c(cc1OC)CN(c1ccc(F)cc1[N+](=O)[O-])CC2 | u | -67* | x | -25% | -8 | u
CCN(Cc1ccccc1)S(=O)(=O)c1ccc(F)c(C(=O)Nc2cc(C)ccc2OC)c1 | u | x | -5% | 26µM* | x | x
COc1cnc(-c2ccccn2)nc1NC(C)C | 0.046µM* | 104 | 6% | 0.13µM* | 8 | -6%
CCN(CC)S(=O)(=O)c1ccc(N(C)C)c(NC(=O)CSCc2c(C)noc2C)c1 | u | i | 0% | u | 6 | 21µM*
Cc1ccc(NS(=O)(=O)c2ccc3c(c2)NC(=O)CCS3)c(Br)c1 | -18% | 64 | 5% | u | -5 | -2%
CCOc1cc(/C=N/NC(=O)c2ccccc2-n2cccc2)ccc1O | u | 30 | 3% | u | -6 | u
C=CCc1cccc(CNc2nc3ccccc3n2CC)c1O | u | -16 | 4% | u | 16 | u
CC(C)c1ccc(-c2csc3ncnc(N4CCN(C)CC4)c23)cc1 | 12µM* | -92* | x | 16µM* | -9 | 12µM*
Cc1ccc2sc(N(Cc3cccnc3)C(=O)CCS(=O)(=O)c3ccccc3)nc2c1C | 6.5µM* | x | 8% | 5.8µM* | x | x
CC(=O)N1CCc2cc(S(=O)(=O)CCC(=O)Nc3ccccc3F)ccc21 | 3% | 6 | 0% | -17% | -6 | 0%
O=C(Nc1ccccc1)Nc1nnc(Cc2ccccc2F)s1 | -9% | 6 | 2% | 6% | -7 | 22%
